{
  "source": "the antibiotic and cytotoxicity screens of Wong et al. (2023)",
  "note": "Screen size: about 39,000 compounds; about 3,300 (8.5%) were called active. Shown is part of a subset that was picked to be rich in actives.",
  "data": [
    {"tested_on": "HepG2", "assay": "cytotoxicity call (relative viability < 0.9)", "conditions": "10 µM", "values": [
      {"smiles": "Cc1ccc(S(=O)(=O)N(C)C[C@@H]2Oc3cc(C#Cc4ccccc4)ccc3S(=O)(=O)N([C@H](C)CO)C[C@H]2C)cc1", "cytotoxicity call": "inactive"},
      {"smiles": "COc1ccc(CN(C)C[C@H]2Oc3c(NC(=O)Nc4ccc(C(F)(F)F)cc4)cccc3C(=O)N([C@@H](C)CO)C[C@H]2C)cc1", "cytotoxicity call": "active"},
      {"smiles": "COCCOC(=O)N1C(=O)[C@@]2(c3cc(C#Cc4ccc(OC)cc4)ccc31)[C@H](c1ccc(OCCO)cc1)N1[C@H](c3ccccc3)[C@H](c3ccccc3)OC(=O)[C@H]1[C@@H]2C(N)=O", "cytotoxicity call": "inactive"},
      {"smiles": "COc1ccccc1-c1ccc2c(c1)O[C@@H](CN(C)C(=O)c1ccncc1)[C@@H](C)CN([C@@H](C)CO)S2(=O)=O", "cytotoxicity call": "inactive"},
      {"smiles": "C[C@H](CO)N1C[C@H](C)[C@@H](CN(C)C)OCCCC[C@H](C)Oc2ccc(NC(=O)Nc3cccc4ccccc34)cc2C1=O", "cytotoxicity call": "inactive"},
      {"smiles": "C[C@H](CO)N1C[C@H](C)[C@@H](CN(C)Cc2ccc3c(c2)OCO3)Oc2ncc(C#CCN(C)C)cc2C1=O", "cytotoxicity call": "inactive"},
      {"smiles": "O=c1[nH]c(=O)c2[nH]c(=O)[nH]c2[nH]1", "cytotoxicity call": "inactive"},
      {"smiles": "COc1ccc(NC(=O)N(C)C[C@@H]2OCCCC[C@@H](C)Oc3ccc(NS(=O)(=O)c4ccc(F)cc4)cc3C(=O)N([C@H](C)CO)C[C@@H]2C)cc1", "cytotoxicity call": "inactive"},
      {"smiles": "C[C@H]1CN([C@@H](C)CO)C(=O)c2cc(NC(=O)Cn3cnnn3)ccc2O[C@@H]1CN(C)S(=O)(=O)c1cn(C)cn1", "cytotoxicity call": "inactive"},
      {"smiles": "C[C@@H]1CN([C@H](C)CO)C(=O)Cc2cc(NC(=O)Nc3ccc(C(F)(F)F)cc3)ccc2O[C@@H]1CN(C)CC1CCCCC1", "cytotoxicity call": "active"},
      {"smiles": "CC(=O)NCCCC[C@@H]1NC(=O)[C@H]2C[C@@H](C(=O)NCCCC[N+](C)(C)C)[C@@H](c3ccc(O)cc3)N2C1=O", "cytotoxicity call": "active"},
      {"smiles": "C[C@@H]1CN([C@@H](C)CO)C(=O)c2c(c3ccccc3n2C)-c2ccccc2CO[C@H]1CN(C)C(=O)Nc1ccccc1", "cytotoxicity call": "inactive"},
      {"smiles": "Cc1cccc(=O)n1CCCCN", "cytotoxicity call": "inactive"},
      {"smiles": "Cc1cccc(S(=O)(=O)N2C[C@H](O)COC[C@@H]3O[C@@H](CC(=O)NCc4ccncn4)CC[C@H]32)c1", "cytotoxicity call": "inactive"},
      {"smiles": "CC(=O)N1CCN(CCOc2ccc(C3CCN(C4=Nn5c(nnc5C(F)(F)F)CC4)CC3)cc2)CC1", "cytotoxicity call": "active"},
      {"smiles": "CN1N=C2CCN(C(=O)[C@@H](COCc3ccccc3)NC(=O)C(C)(C)N)C[C@@]2(Cc2ccccc2)C1=O", "cytotoxicity call": "inactive"},
      {"smiles": "O=C(NCCn1ncc2c(=O)n(Cc3ccccc3)cnc21)c1ccc(S(=O)(=O)N2CCOCC2)cc1", "cytotoxicity call": "inactive"},
      {"smiles": "COc1ccc(S(=O)(=O)Nc2ccc3c(c2)C(=O)N([C@@H](C)CO)C[C@@H](C)[C@H](CN(C)C(=O)c2ccccc2)OCCCC[C@@H](C)O3)cc1", "cytotoxicity call": "inactive"},
      {"smiles": "Cn1c(=O)cnn(CCCCN2CCN(c3ncccn3)CC2)c1=O", "cytotoxicity call": "inactive"},
      {"smiles": "C[C@H]1CN([C@@H](C)CO)C(=O)Cc2cc(NC(=O)c3ccncc3)ccc2O[C@@H]1CN(C)S(=O)(=O)c1cccs1", "cytotoxicity call": "inactive"}
    ]}
  ]
}
